# This is part of a sample that, as a whole, favours compounds with a hit. Of some 79,000 tested, about 15% had one in any assay. A number with no mark means an inactive call. Calls of active or inactive are those of the source. No stated cut-off is given here; in the data, active means growth inhibition above about 70%; inactive means the rest.
# Experiments:
# [1] = NCI Yeast Anticancer Drug Screen. Data for the rad52 strain (AID 147);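 further: 0% = growth of vehicle-treated control cultures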; details: S. cerevisiae rad52 mutant growth inhibition, hits give high values
# Method in brief: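 The repair-mutant yeast strain was incubated with compounds, then growth was read and inhibition derived relative to vehicle.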
# [2] = NCI Yeast Anticancer Drug Screen. Data for the wt1 strain (AID 149);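 further: 0% = growth of vehicle-treated wt1 cultures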; details: S. cerevisiae wt1 strain (SPY 50644) growth inhibition, hits give high values
# Method in brief: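 Vehicle-normalised growth inhibition; strain wt1; compound exposure.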
# [3] = NCI Yeast Anticancer Drug Screen. Data for the rad50EPP+ strain (AID 151);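 further: 0% = growth of vehicle-treated control cultures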; details: S. cerevisiae rad50 mutant strain, hits give high values
# Method in brief: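 Vehicle-normalised growth inhibition; rad50EPP+ yeast strain, altered in DNA damage repair, compound-treated.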
# [4] = NCI Yeast Anticancer Drug Screen. Data for the mgt1 strain (AID 153); details: S. cerevisiae mgt1 mutant growth inhibition, hits give high values
# Method in brief: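 Vehicle-normalized growth inhibition is determined in mgt1 yeast, a strain selected for a defined alteration in DNA repair or cell cycle control.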
# [5] = NCI Yeast Anticancer Drug Screen. Data for the rad50 strain (AID 155);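 further: 0% = growth of vehicle-only cultures of the same strain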; details: S. cerevisiae rad50 strain growth inhibition, hits give high values
# Method in brief: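 A DNA repair-deficient yeast mutant serves as the test organism; compound-induced growth inhibition is calculated against vehicle-treated cells.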
# [6] = NCI Yeast Anticancer Drug Screen. Data for the mec2-1 strain (AID 157); details: S. cerevisiae mec2-1 strain, hits give high values
# Method in brief: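 Mutant yeast (mec2-1) grown with compound; growth inhibition relative to vehicle control reported.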
# [7] = NCI Yeast Anticancer Drug Screen. Data for the rad14 strain (AID 159);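 further: 0% = growth of vehicle-treated control cultures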; details: S. cerevisiae rad14 strain growth inhibition, hits give high values
# Method in brief: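 Vehicle-treated cultures served as the baseline for growth inhibition of a DNA repair-mutant yeast strain exposed to each compound.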
# [8] = NCI Yeast Anticancer Drug Screen. Data for the sgs1 mgt1 strain (AID 161);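 further: 0% = growth of cultures given vehicle only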; details: S. cerevisiae sgs1 mgt1 strain, hits give high values
# Method in brief: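 Percent growth inhibition was derived by comparing compound-exposed mutant yeast with vehicle-exposed cultures. The strain carries alterations in DNA damage repair.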
# [9] = NCI Yeast Anticancer Drug Screen. Data for the CLN2oe strain (AID 163);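 further: 0% = growth of vehicle-only control cultures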; details: S. cerevisiae CLN2oe strain, hits give high values
# Method in brief: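 Compounds are applied to yeast harbouring a defined cell-cycle control change; reduced growth compared with vehicle-treated controls gives the value.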
# [10] = NCI Yeast Anticancer Drug Screen. Data for the cln2 rad14 strain (AID 165);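 further: 0% = growth equal to vehicle treated cultures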; details: S. cerevisiae cln2 rad14 strain, hits give high values
# Method in brief: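 Readout is yeast growth inhibition versus vehicle-treated controls, using a strain with cln2 and rad14 alterations exposed to compound.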
# [11] = NCI Yeast Anticancer Drug Screen. Data for the bub3 strain (AID 167); details: S. cerevisiae bub3 mutant strain, hits give high values
# Method in brief: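 Inhibition values come from growth of compound-treated mutant yeast normalised to vehicle-treated controls.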
# [12] = NCI Yeast Anticancer Drug Screen. Data for the wt2 strain (AID 169);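 further: 0% = growth of vehicle-treated yeast cultures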; details: S. cerevisiae wt2 strain growth inhibition, hits give high values
# Method in brief: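 Against vehicle-treated controls, the growth of yeast exposed to each compound was compared, and the inhibition was recorded.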
# [13] = NCI Yeast Anticancer Drug Screen. Data for the mlh1 strain (AID 171);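 further: 0% = growth of vehicle-treated control cultures of the same strain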; details: S. cerevisiae mlh1 strain growth inhibition, hits give high values
# Method in brief: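 Measured: yeast growth. Reference: vehicle-treated controls. Organism: strain with a defined alteration affecting DNA damage repair or cell cycle control, treated with compound.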
# [14] = NCI Yeast Anticancer Drug Screen. Data for the sgs1 strain (AID 173);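 further: 0% = growth of vehicle-only control cultures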; details: S. cerevisiae sgs1 mutant, hits give high values
# Method in brief: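 Each compound was added to cultures of the altered yeast strain. Growth was recorded, and inhibition was derived by comparison with vehicle controls.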
# [15] = NCI Yeast Anticancer Drug Screen. Data for the mlh1 rad18 strain (AID 175); details: S. cerevisiae mlh1 rad18 strain growth inhibition, hits give high values
# Method in brief: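 Genetically defined yeast (DNA repair-deficient) exposed to compounds; growth inhibition determined relative to vehicle.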
# [16] = NCI Yeast Anticancer Drug Screen. Data for the rad18 strain (AID 177); details: S. cerevisiae rad18 mutant growth inhibition, hits give high values
# Method in brief: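 Vehicle-treated cultures served as the baseline for scoring compound-induced growth inhibition in DNA-repair-mutant yeast.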
# [17] = at 5.0 µM (retest, dose inferred, filed as 0.5)
# [18] = at 50.0 µM (retest, dose inferred, filed as 5.0)
structure (smiles),measurement,setting,value
S=C(Nc1ccc(Cl)c(Cl)c1)SCc1ccc2c(c1)OCO2,growth inhibition,[1]; at 1.2 µM,6%
same,growth inhibition,[1]; at 3.7 µM,54%
same,growth inhibition,[1]; at 11.0 µM,99% (active)
same,growth inhibition,[1]; at 33.0 µM,99% (active)
same,growth inhibition,[1]; at 100.0 µM,94% (active)
same,growth inhibition,[2]; at 1.2 µM,1%
same,growth inhibition,[2]; at 3.7 µM,49%
same,growth inhibition,[2]; at 11.0 µM,100% (active)
same,growth inhibition,[2]; at 33.0 µM,99% (active)
same,growth inhibition,[2]; at 100.0 µM,96% (active)
same,growth inhibition,[3]; at 1.2 µM,27%
same,growth inhibition,[3]; at 3.7 µM,84% (active)
same,growth inhibition,[3]; at 11.0 µM,99% (active)
same,growth inhibition,[3]; at 33.0 µM,99% (active)
same,growth inhibition,[3]; at 100.0 µM,97% (active)
same,growth inhibition,[4]; at 1.2 µM,-2%
same,growth inhibition,[4]; at 3.7 µM,15%
same,growth inhibition,[4]; at 11.0 µM,99% (active)
same,growth inhibition,[4]; at 33.0 µM,99% (active)
same,growth inhibition,[4]; at 100.0 µM,97% (active)
same,growth inhibition,[5]; at 1.2 µM,-4%
same,growth inhibition,[5]; at 3.7 µM,40%
same,growth inhibition,[5]; [17],52%
same,growth inhibition,[5]; at 11.0 µM,99% (active)
same,growth inhibition,[5]; at 33.0 µM,99% (active)
same,growth inhibition,[5]; [18],97% (active)
same,growth inhibition,[5]; at 50.0 µM,87.3% (active)
same,growth inhibition,[5]; at 100.0 µM,94% (active)
same,growth inhibition,[6]; at 1.2 µM,-2%
same,growth inhibition,[6]; at 3.7 µM,6%
same,growth inhibition,[6]; [17],78% (active)
same,growth inhibition,[6]; at 11.0 µM,100% (active)
same,growth inhibition,[6]; at 33.0 µM,99% (active)
same,growth inhibition,[6]; [18],98% (active)
same,growth inhibition,[6]; at 50.0 µM,92.1% (active)
same,growth inhibition,[6]; at 100.0 µM,97% (active)
same,growth inhibition,[7]; at 1.2 µM,4%
same,growth inhibition,[7]; at 3.7 µM,54%
same,growth inhibition,[7]; at 11.0 µM,100% (active)
same,growth inhibition,[7]; at 33.0 µM,99% (active)
same,growth inhibition,[7]; at 100.0 µM,96% (active)
same,growth inhibition,[8]; [17],77% (active)
same,growth inhibition,[8]; [18],98% (active)
same,growth inhibition,[8]; at 50.0 µM,89.6% (active)
same,growth inhibition,[9]; at 1.2 µM,-4%
same,growth inhibition,[9]; at 3.7 µM,-13%
same,growth inhibition,[9]; at 11.0 µM,99% (active)
same,growth inhibition,[9]; at 33.0 µM,99% (active)
same,growth inhibition,[9]; at 100.0 µM,93% (active)
same,growth inhibition,[10]; [17],5%
same,growth inhibition,[10]; [18],97% (active)
same,growth inhibition,[10]; at 50.0 µM,87.6% (active)
same,growth inhibition,[11]; at 1.2 µM,-7%
same,growth inhibition,[11]; at 3.7 µM,29%
same,growth inhibition,[11]; [17],76% (active)
same,growth inhibition,[11]; at 11.0 µM,99% (active)
same,growth inhibition,[11]; at 33.0 µM,99% (active)
same,growth inhibition,[11]; [18],98% (active)
same,growth inhibition,[11]; at 50.0 µM,88.2% (active)
same,growth inhibition,[11]; at 100.0 µM,96% (active)
same,growth inhibition,[12]; at 1.2 µM,14%
same,growth inhibition,[12]; at 3.7 µM,90% (active)
same,growth inhibition,[12]; at 11.0 µM,100% (active)
same,growth inhibition,[12]; at 33.0 µM,100% (active)
same,growth inhibition,[12]; at 100.0 µM,97% (active)
same,growth inhibition,[13]; at 1.2 µM,-6%
same,growth inhibition,[13]; at 3.7 µM,66%
same,growth inhibition,[13]; at 11.0 µM,99% (active)
same,growth inhibition,[13]; at 33.0 µM,99% (active)
same,growth inhibition,[13]; at 100.0 µM,95% (active)
same,growth inhibition,[14]; at 1.2 µM,6%
same,growth inhibition,[14]; at 3.7 µM,38%
same,growth inhibition,[14]; at 11.0 µM,99% (active)
same,growth inhibition,[14]; at 33.0 µM,99% (active)
same,growth inhibition,[14]; at 100.0 µM,96% (active)
same,growth inhibition,[15]; [17],90% (active)
same,growth inhibition,[15]; [18],97% (active)
same,growth inhibition,[15]; at 50.0 µM,88.7% (active)
same,growth inhibition,[16]; at 1.2 µM,-7%
same,growth inhibition,[16]; at 3.7 µM,34%
same,growth inhibition,[16]; at 11.0 µM,99% (active)
same,growth inhibition,[16]; at 33.0 µM,99% (active)
same,growth inhibition,[16]; at 100.0 µM,96% (active)

# Source: PubChem BioAssay (NCI)
